Data reported in PubChem BioAssay AID1007 (NMMLSC, 2008).
Hit rate of the full screen: of about 190,000 compounds, about 80 (0.04%) were called active. Rule as the data show it: active = inhibition above about 40%. The list is a sample of the results.

biological target: Bcl-2-like protein 1 (Homo sapiens) (UniProt Q07817); assay: Bcl-XL/Bim peptide interaction blockers – biochemical, multiplexed, bead flow cytometry, human Bcl-XL, primary screen (AID 1007); settings: Bim peptide-Bcl-XL binding, fluorescence, at 10 µM, active compounds read high
Sequence (Q07817 whole entry, looked up): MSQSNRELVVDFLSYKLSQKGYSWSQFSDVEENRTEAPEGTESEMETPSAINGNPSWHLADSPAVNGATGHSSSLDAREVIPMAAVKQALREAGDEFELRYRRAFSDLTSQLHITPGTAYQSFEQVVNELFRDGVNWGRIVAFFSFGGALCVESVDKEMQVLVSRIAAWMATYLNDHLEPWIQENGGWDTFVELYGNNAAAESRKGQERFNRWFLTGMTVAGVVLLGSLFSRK

inhibition, inactive:
COc1ccc(-c2[nH]ncc2CN(C)Cc2cccnc2)c(F)c1 0%, Cc1ccc2c(c1)C1CN(C)CCC1N2S(=O)(=O)c1ccc(Oc2ccc([N+](=O)[O-])cc2)cc1 (stereo unspecified) -1%, CS(=O)(=O)N(CC(=O)N/N=C/c1ccccn1)c1ccc(Oc2ccccc2)cc1 -4%, CCOCCCNC(=O)C(=O)NCCCOCC -11%, O=C(COC(=O)Cc1ccc(F)cc1)Nc1cc(S(=O)(=O)N2CCOCC2)ccc1N1CCCC1 -11%, Cc1nc(N2CCC(C)CC2)c2c(C)c(C(=O)Nc3cc(F)ccc3C)sc2n1 -5%, Cc1ccc(C)c(CSc2nc(-c3ccco3)nc3c2c(=O)n(C)c(=O)n3C)c1 -2%, CCN(CC)CCn1c(/N=C/c2cc(Br)ccc2O)nc2ccccc21 -11%, O=[N+]([O-])c1ccccc1Nc1ccc(O)cc1 -5%, Cc1c(C(=O)O)nnn1-c1nonc1N 0%, CN1CCN(C(CNS(=O)(=O)c2cccs2)c2cccnc2)CC1 (stereo unspecified) 0%, O=C(Cc1cccs1)N/N=C/c1ccc(OCc2ccccc2)cc1 -4%, O=C(Nc1ccc2oc(-c3ccccc3F)nc2c1)c1ccco1 0%, O=c1c(Cl)c(NCc2ccc(F)cc2Cl)cnn1C12CC3CC(CC(C3)C1)C2 -8%, COC(=O)c1ccc(OCC(O)CN(CCO)CC(O)Cn2ccc3ccccc32)cc1 (stereo unspecified) -8%, CCc1ccc(-c2cc(C(=O)NN3CCN(C)CC3)c3ccccc3n2)cc1 -6%, COc1ccc(CCc2nnc(CCC(=O)NCc3cnn(-c4ccccc4C)c3)o2)cc1 0%, Cc1ccc(NC(=O)Cn2cccc2C2=NC(c3ccccc3)CO2)c(C)c1 (stereo unspecified) -2%, CC(Sc1nc2c([nH]c3ccccc32)c(=O)n1C)c1ccccc1 (stereo unspecified) -6%, O=C(Nc1ccccc1C(=O)N1CCOCC1)c1ccc(Cl)cc1 0%, Cc1nnc(SCC2=C(C(=O)O)N3C(=O)C(NC(=O)Cn4nc(C)c(Cl)c4C)C3SC2)s1 (stereo unspecified) -6%, O=C(NC(CC(=O)N1CCN(c2ccccc2)CC1)c1ccccc1)c1ccccc1Cl (stereo unspecified) -6%, COc1ccc(NC(=O)COc2ccc(C(=O)OCC(=O)N(C)C3CCS(=O)(=O)C3)cc2OC)cc1 (stereo unspecified) -2%, Cn1c(CCC(=O)Nc2ccccc2F)nnc1SCC(=O)Nc1ccccc1Cl -5%, COc1ccc(NC(=O)CC2C(=O)OCC3CCCCN32)cc1Cl (stereo unspecified) -4%, O=[N+]([O-])c1cccc(S(=O)(=O)N2CCCCCC2)c1 -7%
